Screening data from PubChem.
KCNH2 3.1 block: qHTS for Inhibitors of KCHN2 3.1: Mutant qHTS; activity change, % (tested at about 1.8 µM); 340,000 compounds, 0.95% hits; U2OS KCNH2 3.1, thallium flux FluxOr; stronger effect = lower value; Potassium voltage-gated channel subfamily H member 2, brain isoform KCNH2 3.1 (human); AID 720553, 2013;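 active = maximum activity change below -70%; inconclusive = maximum activity change from -70% to -50%; inactive = maximum activity change above -50%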;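 note: thallium influx rate constant from kinetic fluorescence after stimulation buffer; % is set by controls: 0 for no effect and ±100 for the full control effect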
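Virally transduced U2OS (3.1 isoform, 4 h infection in dark at RT) → overnight 37 C → FluxOr + Red40 in HBSS/HEPES, 45 min → stimulation buffer, 2 min kinetic read → rate constant vs DMSO controls.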
TRPV1 PAM: HTS Assay for Compounds that Act as Potentiators of the Vanilloid Receptor 1. Transient receptor potential cation channel subfamily V member 1 (Homo sapiens), Q8NER1. TRPV1-expressing cells, Fluo-8 calcium influx, capsaicin EC20 potentiation. potentiation, % at 8.33 µM. 320,000 compounds, 0.02% hits. AID 540277, 2011; in the data active = potentiation above about 80%; inconclusive = between about 30% and that limit; note: 0% is about no effect
Target sequence (Q8NER1 whole entry, looked up): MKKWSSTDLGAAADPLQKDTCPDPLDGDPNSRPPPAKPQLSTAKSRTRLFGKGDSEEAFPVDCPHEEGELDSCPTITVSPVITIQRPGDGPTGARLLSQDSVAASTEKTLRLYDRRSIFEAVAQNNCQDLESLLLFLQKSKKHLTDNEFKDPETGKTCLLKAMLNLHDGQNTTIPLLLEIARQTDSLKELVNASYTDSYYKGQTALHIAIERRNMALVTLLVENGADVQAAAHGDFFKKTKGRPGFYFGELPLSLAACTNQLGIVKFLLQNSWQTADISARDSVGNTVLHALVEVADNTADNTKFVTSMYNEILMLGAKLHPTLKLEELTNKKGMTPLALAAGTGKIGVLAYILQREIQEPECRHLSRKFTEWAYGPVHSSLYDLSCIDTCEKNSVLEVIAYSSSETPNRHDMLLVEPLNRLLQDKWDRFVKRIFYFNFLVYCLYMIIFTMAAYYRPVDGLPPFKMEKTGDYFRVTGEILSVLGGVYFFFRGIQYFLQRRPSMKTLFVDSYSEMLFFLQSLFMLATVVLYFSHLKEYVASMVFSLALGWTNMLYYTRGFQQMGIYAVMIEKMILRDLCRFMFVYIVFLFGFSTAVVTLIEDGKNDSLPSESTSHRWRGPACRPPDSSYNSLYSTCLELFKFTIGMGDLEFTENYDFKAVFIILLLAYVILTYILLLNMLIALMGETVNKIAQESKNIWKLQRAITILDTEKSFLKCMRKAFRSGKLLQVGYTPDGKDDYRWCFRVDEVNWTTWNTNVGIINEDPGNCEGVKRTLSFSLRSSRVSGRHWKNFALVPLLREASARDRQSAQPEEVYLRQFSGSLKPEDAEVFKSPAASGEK
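Cells expressing TRPV1 were dye-loaded with Fluo-8 and read kinetically: 10 s baseline, 3 min after compound (agonist portion), then 2 min after EC20 capsaicin (allosteric enhancer portion). Calcium-bound dye fluorescence at 480/520 nm.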
TRPV1 agonist: HTS Assay for Compounds that Act as Agonists of the Vanilloid Receptor 1; 320,000 compounds, 0.19% hits; TRPV1-expressing cells, Fluo-8 calcium influx, agonist mode; activation, % at 8.33 µM; in the data active = activation above about 80%; inconclusive = between about 30% and that limit; note: 0% is about no effect
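Cells expressing TRPV1 were dye-loaded with Fluo-8 and read kinetically: 10 s baseline, 3 min after compound (agonist portion), then 2 min after EC20 capsaicin (allosteric enhancer portion). Calcium-bound dye fluorescence at 480/520 nm.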
hERG WT inh: qHTS for Inhibitors of KCHN2 3.1: Wildtype qHTS; Voltage-gated inwardly rectifying potassium channel KCNH2 (Homo sapiens), Q12809; U2OS, BacMam KCNH2, thallium flux FluxOr; stronger effect = lower value; activity change, % at 1.84 µM; 340,000 compounds, 0.37% hits; AID 720551, 2013;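 active = maximum activity change below -70%; inconclusive = maximum activity change between -70% and -50%; inactive = maximum activity change above -50%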; note: % is set by controls: 0 for no effect and ±100 for the full control effect
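U2OS cells were transduced with wild-type KCNH2 virus (2.03 x 10^8 / mL) for 4 h at room temperature, then cultured overnight at 37 C. Thallium flux was read with FluxOr dye. Rate constants were normalized to DMSO controls.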
Numbers without * were called inactive; ? = inconclusive; nt = no result given. Rows were chosen to be rich in hits. Some 1.2% of all compounds tested hit in one or more screens of this group.

SMILES	KCNH2 3.1 block	TRPV1 PAM	TRPV1 agonist	hERG WT inh
COc1ccc(CCNC(=O)CSCc2ccc([N+](=O)[O-])cc2)cc1OC	-206*	-23	-2	-129*
CC(=O)c1cccc(CN2CCC(C(=O)Nc3ccc(-c4cccc(C)c4)cc3)CC2)c1	-101*	3	-3	-13
CCOc1ccc(OCc2ccc(C(=O)N/N=C(\C)c3ccccn3)cc2)cc1	-12	1	6	-72*
COC(=O)C1=C(C)N(Cc2ccccc2)C(=S)N[C@H]1CCc1ccccc1	nt	19	2	nt
CCOc1ccccc1N1CCN(CC(=O)N(C)CC(=O)Nc2ccccc2CC)CC1	5	nt	nt	-8
O=C(c1cc(-c2ccc(Cl)cc2)n(-c2ccc(Cl)cc2)n1)N1CCOCC1	-98*	-16	?	-70*
Cc1ccc(S(=O)(=O)N2CCN(C(=O)COC(=O)COc3cccc(C(F)(F)F)c3)CC2)c(C)c1	-16	nt	nt	-4
COc1cccc(NC(=O)NNC(=O)CCc2ccc(O)c(O)c2)c1	1	10	4	-3
Cn1cc(CN2CCC(n3nccc3NC(=O)c3ccccc3Cl)CC2)cn1	-18	-10	-2	25
COCCOC(=O)C(C#N)c1nc2ccccc2nc1N1CCN(Cc2ccccc2)CC1 (stereo not drawn)	-88*	23	15	-11
CC1CCCCC1NC(=O)COC(=O)c1ccc2c(c1)NC(=O)CS2 (stereo not drawn)	9	nt	nt	-3
COCCNC(=O)c1ccccc1NC(=O)CN(c1ccc2c(c1)OCO2)S(C)(=O)=O	2	-1	0	-6
Cc1cccc(/C=N/n2c(-c3ccncc3)n[nH]c2=S)c1	-70*	?	2	-3
COc1nc(NCCO)nc(Nc2ccccc2F)n1	-4	110*	-3	-7
OC(COc1ccc(Cl)cc1)CN1CCN(c2ccccc2)CC1 (stereo not drawn)	-5	4	1	-10
CCOc1ccc(CCN2C(=S)N([C@@H](Cc3ccc(O)cc3)CN3CCCC3CN3C(=S)NC[C@@H]3Cc3ccc(O)cc3)C[C@@H]2CC(C)C)cc1 (stereo partly drawn)	-28	nt	nt	-80*
Nc1cccc(P(=O)(c2ccccc2)c2ccccc2)c1	-11	3	-1	1
CCOC(=O)c1c(C)[nH]c(C)c1C(=O)COC(=O)Cc1ccc(OC)c(OC)c1	7	nt	nt	-8
CCCCN1C(=O)c2ccc(C(=O)Nc3ccc(C)c(S(=O)(=O)N(C)C)c3)cc2C1=O	-74*	-12	5	6
CC1CCCCC1NC(=O)CN1CCC(NC(=O)C(C)(C)C)CC1 (stereo not drawn)	-5	nt	nt	-9
Cc1ccc(S(=O)(=O)N2[C@@H](c3ccc(Br)cc3)C(C(=O)O)=CC[C@H]2c2ccc3c(c2)OCO3)cc1	nt	nt	nt	0
CC1CCc2c(sc(NC(=O)Cc3ccccc3)c2C(=O)Nc2ccc(Cl)cc2)C1 (stereo not drawn)	nt	-1	?	nt
CCOc1ccc(NC(=O)CN2CCN(CC(=O)Nc3ccc(C(=O)OC)cc3)CC2)cc1	-83*	?	2	?
Cc1cccc(NC(=O)CN(C2=NC3CS(=O)(=O)CC3S2)c2ccccc2F)c1 (stereo not drawn)	5	-18	2	1
NC(=O)C1CCN(CC(=O)Nc2ccccc2Sc2ccc(Cl)cc2)CC1	-1	0	?	5
O=C(c1ccc([N+](=O)[O-])cc1)N(Cc1ccc(Br)cc1)N1C(=O)CCCC1=O	?	-7	-1	-84*
O=C(c1cc2ccccc2oc1=O)N(Cc1cccs1)C1CCS(=O)(=O)C1 (stereo not drawn)	-163*	-2	2	-174*
CCOC(=O)C(Cc1c[nH]c2ccc([N+](=O)[O-])cc12)(NC(C)=O)C(=O)OCC	-22	nt	nt	-7
O=C(NCc1ccncc1)C1CCCN(S(=O)(=O)c2cc(Cl)ccc2Cl)C1 (stereo not drawn)	-8	-18	87*	1
CC(C)C[C@H]1CNC(=S)N1CC1CCCN1C[C@H](Cc1ccc(O)cc1)N1C[C@H](Cc2ccccc2)N(CC2CCCCC2)C1=S (stereo partly drawn)	-13	nt	nt	7
